Consider 99 molecules from ChEMBL document CHEMBL3988442, “University of Dundee, Small-Polar-MMV Screening Library” (2021).

The whole screen tested about 48,000 compounds, of which about 13,000 (27%) showed an effect of 50% or more. Some of the results follow.

The subject of the test is Wolbachia pipientis. Kind of test: Anti-Wolbachia Cell-Based Screen. Format: functional. Set-up: scale not given: in the data most compounds retested in dose-response had high values. To be noted: 5 µM.
For `CCN(C)Cc1nc(-c2ccccc2NS(C)(=O)=O)oc1C`, the “Percent Effect” value was 17.24%.

With `Cc1cnn(C2CCCN(C(=O)c3ccc(Cn4ccnc4)cc3)C2)c1` (centres undefined), the “Percent Effect” value is 106.9%.

`Cc1ccc(OCc2nc(CNCC3CN(C)CCO3)cs2)cc1` (centres undefined): the “Percent Effect” value is recorded as 109.6%.

Take `CCN(CC)C(=O)Nc1ccc(N2CCSCC2)cc1C`: the “Percent Effect” value was -12.7%.

Turning to `Cc1ncccc1CNCC1CCCN1c1cccnn1` (centres undefined), the “Percent Effect” value came out at 86.13%.

For `CC(C)N1CCC(CNC(=O)COc2ccc(F)cc2F)C1` (centres undefined), the “Percent Effect” value is given as 8.17%.

Consider `COCC1CC2(CCN(C(=O)c3cncc(C)c3)CC2)CO1.O=C(O)C(F)(F)F` (centres undefined), for which the “Percent Effect” value is reported as 8.897%.

`c1cn(Cc2nnc(C3CCN(C4CCCCC4)CC3)n2C2CC2)cn1`: the “Percent Effect” value is listed as 13.15%.

In the case of `CN(Cc1nnc(-c2ccco2)o1)C1CCCN(c2cccnn2)C1` (centres undefined), the “Percent Effect” value is 5.287%.

For the molecule `CN1CCN(C(=O)c2nc3c(s2)CCCN3C(=O)C2CC2)CC1.O=C(O)C(F)(F)F`, the “Percent Effect” value is given as -2.349%.

Take `Cc1cn2c(n1)CCC(NC(=O)c1csc(C(C)C)n1)C2` (centres undefined): the “Percent Effect” value was determined as 134.7%.

Consider `CN1CCN(C(=O)c2ccc(=O)n(C)c2)c2ccccc21`, for which the “Percent Effect” value is recorded as 6.731%.

`CCc1ccc(-c2ncc3c(n2)N(C)CCN(CCN(C)C)C3=O)cc1`: the “Percent Effect” value amounted to 95.82%.

Regarding `Cc1cnc(N2C[C@@H]3[C@@H](C2)OCC(=O)N3C)nc1`, the “Percent Effect” value is -11.2%.

In the case of `Cc1cc(-c2cnc(N3CCN(C)CC3)nc2-c2ccc(C)s2)on1`, the “Percent Effect” value was -10.07%.

Take `CCN(Cc1ccco1)C(=O)NCc1nnc2n1CCCCC2`: the “Percent Effect” value is listed as 0.3449%.

Turning to `CN1CCN(c2ccc3ccc(C(=O)N4CCCCO4)cn23)CC1.O=C(O)C(F)(F)F`, the “Percent Effect” value is given as -14.14%.

With `Cc1cc(N(C)C)nc(N2CCCC2c2ccccn2)n1` (centres undefined), the “Percent Effect” value came out at 92.86%.

`CN(CC1CC1)C(=O)c1cc2c(c(S(N)(=O)=O)c1)CCC2`: the “Percent Effect” value was -0.6394%.

With `CC(C)N(Cc1nc2c(cnn2C)c(=O)[nH]1)c1ccccc1`, the “Percent Effect” value is -5.677%.

For the molecule `O=C(Cc1ccc(S(=O)(=O)C(F)F)cc1)N1CCC1`, the “Percent Effect” value is -8.484%.

On to `O=C1NC(c2ccccc2)=N[C@@]12CC[C@@H]1CN(Cc3cccnc3)C[C@@H]12`, for which the “Percent Effect” value was 0.6919%.

With `Cc1nc(CN(C)S(=O)(=O)c2ccccc2C(F)(F)F)no1`, the “Percent Effect” value came out at 2.399%.

As to `Cc1nnc2n1CC(CNCc1nc(-c3ccsc3)no1)CC2` (centres undefined), the “Percent Effect” value is listed as -10.67%.

Turning to `Cc1ccc(CN2CCOC3(CCN(C(=O)C4CCOC4)CC3)C2)cc1.O=C(O)C(F)(F)F` (centres undefined), the “Percent Effect” value turned out to be 2.988%.

Regarding `Cc1ccc(C)c(S(=O)(=O)NC(=O)COc2cccc(C#N)c2)c1`, the “Percent Effect” value is 12.25%.

`O=C([C@H]1CCCO1)N1CCC2(CC1)Cc1ccccc1CNC2=O`: the “Percent Effect” value is on record as -31.67%.

For the molecule `Cc1c(NCc2ccccc2C#N)cccc1-n1cnnn1`, the “Percent Effect” value was 4.013%.

Turning to `CC(C)S(=O)(=O)N1CCOC(CCc2ccccc2)C1` (centres undefined), the “Percent Effect” value was -8.11%.

As to `CCC(CC(=O)Nc1ccc2c(c1)CC(=O)N2)c1ccccc1` (centres undefined), the “Percent Effect” value is on record as 3.416%.

As for `CCCC(=O)N1CCC(C(=O)NCCNc2ncccn2)CC1`, the “Percent Effect” value is recorded as 97.7%.

Consider `O=C(NCc1nc(NC2CCCC2)c2cc(Cl)ccc2n1)c1ccoc1`, for which the “Percent Effect” value was 13.57%.

As for `CCn1c(C)cc(C(=O)NCc2cccc(NS(C)(=O)=O)c2)c1C`, the “Percent Effect” value is -5.652%.

Turning to `Cc1ccc(C(=O)NC(CN2CCCC2)c2ccccc2)c(=O)[nH]1` (centres undefined), the “Percent Effect” value is given as -7.426%.

For `CCSCCNc1nc2c(s1)c(C)nn2C`, the “Percent Effect” value was 7.108%.

As to `CN(Cc1ccco1)Cc1ccccc1CNC(=O)c1ccc[nH]1`, the “Percent Effect” value was 22.22%.

In the case of `O=C(O)C(F)(F)F.O=C(c1cnccn1)N1CCCC2(CCN(Cc3ccsc3)CC2)C1`, the “Percent Effect” value amounted to 106.6%.

Take `COCC(=O)N1CCCC(c2cc(C(F)F)n3ncnc3n2)C1.Cl` (centres undefined): the “Percent Effect” value was found to be 109.8%.

Take `Cc1ccc(C(=O)NC2CCCN(C)C2)c(=O)[nH]1` (centres undefined): the “Percent Effect” value is 91.25%.

Consider `CN(Cc1cccc(Cl)c1)C(=O)Cn1nc(-c2ccc(F)cc2)oc1=O`, for which the “Percent Effect” value is -8.099%.

With `O=C(CCN1CCCC1c1cccs1)N1CCc2sccc2C1` (centres undefined), the “Percent Effect” value is 2.808%.

Consider `CS(=O)(=O)N1CCCC12CCCN(C(=O)c1ccc3[nH]ccc3c1)C2` (centres undefined), for which the “Percent Effect” value is on record as 11.97%.

As for `Cc1cc2ncn(C[C@]3(O)CCCN4CCCC[C@@H]43)c2cc1C`, the “Percent Effect” value was determined as 111.8%.

As to `COC(=O)N1CCC(NC2CCSCC2)C1` (centres undefined), the “Percent Effect” value was -0.02013%.

Consider `CC(C)c1ccn(C2(C(=O)O)CCN(c3cc(C(N)=O)ccn3)CC2)n1`, for which the “Percent Effect” value is 10.23%.

With `CC(C)COC(C)C(=O)NCc1ccc(F)cc1` (centres undefined), the “Percent Effect” value turned out to be 52.08%.

As to `CC(C)c1nc(C2CCCN2c2cnc3ccccc3n2)no1` (centres undefined), the “Percent Effect” value is recorded as -9.022%.

On to `CC(C)NC(=O)c1nc(Cn2c(C(F)(F)F)nc3ccccc32)no1`, for which the “Percent Effect” value came to 97.59%.

With `Cc1cccc(C(=O)NCCCN2CCN(c3ccccc3)CC2)c1`, the “Percent Effect” value is listed as 0.2933%.

With `CC(C)(C)c1oc(C(N)=O)cc1CN1CCOC(C(F)(F)F)C1` (centres undefined), the “Percent Effect” value is recorded as -3.878%.

On to `COCC(C)Nc1ccc(-c2nc(Cc3ccc(F)cc3)no2)cn1` (centres undefined), for which the “Percent Effect” value amounted to -40.71%.

As for `CCc1nccc(CN2CCCC(CNC(=O)c3occc3C)C2)n1` (centres undefined), the “Percent Effect” value is reported as 4.372%.

In the case of `COCc1ncc(CN2CCN(C)C(=O)C2C)cn1` (centres undefined), the “Percent Effect” value was 4.151%.

As for `O=C1[C@H]2CN(S(=O)(=O)c3cccs3)C[C@H]2CN1CC1CC1`, the “Percent Effect” value was -15.27%.

`COc1cc(C(=O)NS(=O)(=O)c2ccc(C#N)cc2)ccc1C`: the “Percent Effect” value was 127.1%.

`CC(C)(C#N)C(=O)Nc1nccn1Cc1ccc(Br)cc1`: the “Percent Effect” value is -2.576%.

As to `O=C(NC1CCCC1)c1nc2c(o1)CN(C(=O)CCO)C2`, the “Percent Effect” value is 3.342%.

On to `Cn1c(-c2ccc(F)cc2)cn2cc(C(=O)N3CCC(N)C3)nc2c1=O` (centres undefined), for which the “Percent Effect” value is reported as -3.321%.

For `Cc1cccc(CNC2CC3(CCN(CCO)CC3)c3ccccc32)n1.O=C(O)C(F)(F)F.O=C(O)C(F)(F)F` (centres undefined), the “Percent Effect” value stood at 121.3%.

As for `CCC(=O)NC(CC)c1ccccc1C` (centres undefined), the “Percent Effect” value is reported as 115.1%.

`CCN1CC2(CC1=O)CN(C(=O)NC)CCN(S(C)(=O)=O)C2` (centres undefined): the “Percent Effect” value is 1.458%.

As for `O=C(NCCC1CN(Cc2cccnc2)CCO1)c1ccsc1` (centres undefined), the “Percent Effect” value is -9.218%.

With `CN1C[C@@H](n2cnc(-c3ccccc3)c2-c2c[nH]cn2)C[C@H]1C(=O)O`, the “Percent Effect” value is recorded as -2.319%.

For the molecule `Cc1cccc(-c2ncc(CNC(C)CO)cn2)c1` (centres undefined), the “Percent Effect” value was -5.698%.

Consider `COc1ccc(C)cc1CN1CCCC1c1noc(C2CC2)n1` (centres undefined), for which the “Percent Effect” value was 18.68%.

`COc1ccc2c(=O)n(CC3CC3)ccc2c1OC`: the “Percent Effect” value is listed as 8.638%.

Turning to `CN1CC(=O)N(c2cccc(F)c2)CC12CCN(Cc1nccs1)C2.O=C(O)C(F)(F)F.O=C(O)C(F)(F)F` (centres undefined), the “Percent Effect” value is given as -3.054%.

With `O=C(CCN1CCCCCC1c1ccco1)N1CCOCC1` (centres undefined), the “Percent Effect” value is 1.206%.

Regarding `COc1ccc(CNC(=O)C2(C#N)CCCC2)cc1`, the “Percent Effect” value was -22.34%.

As for `CCOC(C)c1nc(Cn2cccn2)cs1` (centres undefined), the “Percent Effect” value was -9.016%.

For `Cc1ccc(CN2CC[C@H]3CO[C@H](CN4CCCC4)[C@H]3C2)o1.O=C(O)C(F)(F)F.O=C(O)C(F)(F)F`, the “Percent Effect” value came to -21.11%.

Regarding `Cn1c(N)nnc1SCc1c(F)cccc1Br`, the “Percent Effect” value is listed as -12.74%.

As for `CC(C)N[C@@H]1CC[C@@H]1NC(=O)c1ccccc1OC(F)(F)C(F)F`, the “Percent Effect” value turned out to be -9.491%.

`CCc1c(C)[nH]c(C(C)(C)N)nc1=O.Cl`: the “Percent Effect” value is on record as 24.57%.

Take `O=C(c1ccc[nH]1)N1Cc2nccn2CC(Cn2ncccc2=O)C1` (centres undefined): the “Percent Effect” value is on record as 107.9%.

For `Cn1ncnc1CNC1CCc2cc(Cl)ccc21` (centres undefined), the “Percent Effect” value turned out to be -6.658%.

Regarding `CCN1CCCC12CCN(C(=O)c1nccn1C)CC2.O=C(O)C(F)(F)F`, the “Percent Effect” value worked out at -7.491%.

For the molecule `Cc1nn(C)c(C)c1C(=O)N1CCN(c2ccncc2Cl)CC1`, the “Percent Effect” value came out at 86.38%.

On to `CC(C)c1nc2n(n1)CC(NCC(=O)NCCC1=CCCCC1)CC2` (centres undefined), for which the “Percent Effect” value is recorded as -9.722%.

Regarding `COCCN1CCc2cc(C(=O)N(C)C)c(NC(C)C)nc2CC1.O=C(O)C(F)(F)F.O=C(O)C(F)(F)F`, the “Percent Effect” value was 7.689%.

As for `CN(C)C(=O)CN1CC[C@]2(CN(CC3CC3)C[C@H]2c2ccccc2)C1=O.O=C(O)C(F)(F)F`, the “Percent Effect” value is listed as 97.34%.

Turning to `Cc1cccc(C2(NC(=O)CCCn3cncn3)CCCC2)c1`, the “Percent Effect” value was -10.46%.

`Cc1nn(-c2cc(Cl)cc(Cl)c2)c(C)c1CCC(=O)O`: the “Percent Effect” value stood at 123.3%.

Consider `CCOC1COC2(CCN(CC3CCOCC3)CC2)C1.O=C(O)C(F)(F)F` (centres undefined), for which the “Percent Effect” value was determined as 102.9%.

On to `O=C(NCCc1csc(N2CCCC2)n1)N(C1CCCC1)C1CC1`, for which the “Percent Effect” value is reported as -4.119%.

With `Cc1cc(C(=O)NCC2CCCC2)c(C)n1-c1cccnc1`, the “Percent Effect” value is 5.973%.

On to `Nc1nc(CN2CCOC(Cn3cccn3)C2)nc2ccccc12` (centres undefined), for which the “Percent Effect” value was determined as 54.57%.

Turning to `CC(C)(CO)Nc1cc(-c2ccncc2)ncn1`, the “Percent Effect” value worked out at 106.2%.

As to `Cn1nc(CN2CCCC2)c2c1CN(C(=O)c1ccncc1F)CC2`, the “Percent Effect” value is -1.138%.

For the molecule `Cc1ccc(NC(=O)[C@@H]2C[C@H](C(=O)O)CN(Cc3sccc3C)C2)cn1`, the “Percent Effect” value came out at 101.2%.

With `Cc1nc(CNCC2CCCN2c2cccnn2)no1` (centres undefined), the “Percent Effect” value is 8.82%.

With `O=C(c1cccs1)N1CC(C(=O)N2CCCC2)C2(CCOCC2)C1` (centres undefined), the “Percent Effect” value is recorded as -9.07%.

For `COCc1ccccc1C(=O)N1CCn2c(nnc2C(C)C)C1`, the “Percent Effect” value is recorded as 6.004%.

As for `Cc1cccc(C(C)NCC2CCS(=O)(=O)CC2)c1` (centres undefined), the “Percent Effect” value is listed as -4.903%.

Consider `CC(C(=O)N1CCCCCC1)N1CCN(Cc2nccn2C)CC1` (centres undefined), for which the “Percent Effect” value is listed as 103.6%.

For the molecule `O[C@@H]1C[C@@H](c2nc(-c3ccccc3)no2)N(CC2CCCCC2)C1`, the “Percent Effect” value is -2.196%.

As to `CN(C)Cc1cnc(C2CCN(C(=O)c3ccccc3F)C2)[nH]1.Cl` (centres undefined), the “Percent Effect” value came to 151.5%.

Consider `CC(C)CC(=O)N1CC[C@@H]2[C@H](CC1)N(S(C)(=O)=O)CCS2(=O)=O`, for which the “Percent Effect” value was determined as 1.552%.

`CN(C)CCN1CCOCC2(CCCN(C(=O)c3ccccc3)C2)C1.O=C(O)C(F)(F)F.O=C(O)C(F)(F)F` (centres undefined): the “Percent Effect” value was -4.449%.
